Only some compounds are listed: those with a hit (about 3% of all), similar ones and a draw of the others.
ATG4B inh = blocks human ATG4B protease cleavage of LC3 substrate | Q9Y4P1 | ATG4B cleavage of LC3-PLA2, NBD-HPC fluorescence, 1 h | inhibition, % at 8.33 µM | 0.51% of 340,000 active | AID 504462; in the data active means inhibition above about 40%
DAGLB inh = diacylglycerol lipase beta (human) inhibition. AID 504411. 0.059% of 340,000 active. HEK293T DAGLB membrane lysate, EnzChek fluorogenic substrate. inhibition, % at 5.17 µM. Q8NCG7; in the data active means inhibition above about 34%;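 further: 0% = enzyme with vehicle and 100% = wells lacking enzyme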
pPAFAH FP inh = inhibitors of human plasma PAF acetylhydrolase (pPAFAH); Q13093; recombinant pPAFAH, FP-rhodamine probe fluorescence polarization; inhibition, % at 3.39 µM; 1.5% of 330,000 active; AID 463082;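 active means inhibition above the mean inhibition across the screen plus 3 SD, cut at about 25% in these data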;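 further: inhibitors block binding of the rhodamine activity-based probe so polarization drops; 0% = enzyme with DMSO and 100% = wells lacking pPAFAH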
PAFAH1B3 FP inh = PAFAH1B3 (human) inhibition. AID 492972. 0.28% of 340,000 active. inhibition, % at 3.39 µM. recombinant PAFAH1B3, FP-rhodamine probe, fluorescence polarization;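 active means inhibition above the screen-wide average of all tested compounds plus 3 SD, cut at about 25% in these data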;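 further: 0% = enzyme with DMSO only and 100% = wells lacking PAFAH1B3 protein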
PAFAH1B2 inh = inhibitors of human PAFAH1B2; recombinant PAFAH1B2, FP-rhodamine activity probe, fluorescence polarization; 1.2% of 340,000 active; inhibition, % at 3.39 µM;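 active means inhibition above the mean of all tested compounds plus 3 SD, cut at about 24% in these data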;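 further: 0% = enzyme with DMSO and 100% = wells lacking PAFAH1B2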
PAFAH2 inh = inhibitors of human PAFAH2. Q99487. recombinant PAFAH2, FP-rhodamine activity probe, fluorescence polarization. inhibition, % at 3.39 µM. 0.99% of 340,000 active. AID 492956;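 active means inhibition above the mean over all tested compounds plus 3 SD, cut at about 30% in these data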;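 further: inhibitors block probe labeling of enzyme so polarization drops; 0% = enzyme with DMSO and 100% = wells lacking PAFAH2 protein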
pPAFAH FP conf = pPAFAH (human) inhibition, confirmed; shares compounds with pPAFAH FP inh; recombinant pPAFAH, FP-Rh probe fluorescence polarization; inhibition, % at 3.39 µM; 72% of 2,300 active; AID 463230;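 active means mean inhibition of the triplicate above the hit cutoff set for the earlier primary screen, cut at about 25% in these data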;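 further: 0% = enzyme with DMSO and 100% = wells lacking pPAFAH enzyme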
* = called active by the depositor; nt = no result shown.

SMILES	ATG4B inh	DAGLB inh	pPAFAH FP inh	PAFAH1B3 FP inh	PAFAH1B2 inh	PAFAH2 inh	pPAFAH FP conf
COc1ccc2c(c1)cc(C(=O)N[C@@H](CCSC)C(=O)N1CCC(C(=O)O)CC1)n2C	2.5	0.2	2.3	6.5	5.1	6.1	nt
CC(NC(=O)COC(=O)c1ccc(S(=O)(=O)N2CCOCC2)cc1)c1ccccc1 (stereo not drawn)	-5.6	-1.6	1.3	7.9	7.7	-1.9	nt
N#Cc1ccc(Nc2nc(-c3ccc(O)cc3O)cs2)cc1C(F)(F)F	41.3*	3.7	35.2*	25.5*	11.0	9.1	26.8*
CCN(CC(=O)Nc1c(F)cccc1F)C(=O)/C=C/c1ccc2ccccc2n1	15.7	1.0	39.6*	5.8	-1.1	14.7	25.0*
Cc1nc2ccccc2c(=O)n1/N=C/c1ccc(O)c(O)c1O	-2.8	4.5	86.8*	27.1*	7.0	45.5*	46.7*
N#Cc1cccc(S(=O)(=O)N2CCN(c3ccnc4cc(Cl)ccc34)CC2)c1	-17.9	-1.9	-0.3	3.3	0.8	5.0	nt
N#Cc1c(SCC(=O)Nc2nccs2)sc2c(O)cc(=O)[nH]c12	16.4	9.6	37.4*	21.8	16.7	32.2*	9.8
CCCCCCCCCCCCCCCC[n+]1ccc(/C=N/O)cc1	37.1	1.5	50.3*	61.0*	32.7*	27.1	39.7*
CCC/C=C/c1ccc(CN2C(C(C)C)C(=O)N(Cc3cn(Cc4ccco4)nn3)CCS2(=O)=O)cc1 (stereo not drawn)	nt	0.8	nt	nt	nt	nt	nt
Cc1ccc(S(=O)(=O)N(CC(=O)Nc2ccccc2C(=O)O)c2ccccc2C)cc1	10.7	4.9	-2.5	16.5	2.8	2.5	nt
Cc1cc(=O)[nH]c(N/N=C/C2=C(N3CCOCC3)C(=C\c3ccc(Cl)cc3)/CC2)n1	-6.3	7.0	53.9*	6.9	-1.2	7.7	46.5*
COc1ccccc1NS(=O)(=O)c1ccc(O)c(C(N)=O)c1	-11.8	3.4	5.3	8.5	-2.5	-4.5	nt
O=C(Nc1cccc(Cl)c1)Nc1nnc(-c2ccncc2)s1	-7.8	-1.2	41.8*	-4.4	6.8	8.5	34.6*
COc1ccc(NC(=O)c2c(F)cccc2F)cc1S(=O)(=O)Nc1ccc(Br)cc1	-11.1	-4.8	35.7*	-8.2	-0.3	-12.0	28.4*
N/C(=N\OC(=O)C12CC3CC(CC(C3)C1)C2)c1ccccc1	4.3	-3.4	-5.4	4.9	2.5	0.6	nt
O=C(N/N=C/C1=C(N2CCOCC2)C(=C\c2ccccc2)/CC1)Nc1ccccc1	5.0	-2.2	2.2	3.7	1.5	-4.4	nt
O=C(O)CC(c1ccc(Br)cc1)N1Cc2ccccc2C1=O (stereo not drawn)	-4.0	0.8	-0.5	10.9	-0.7	9.4	nt
Cc1cc2cc(CNS(=O)(=O)c3ccccc3)ccc2n1C	9.1	14.2	47.2*	6.1	13.1	17.5	35.1*
OC(CN1CCC(Cc2ccccc2)CC1)c1ccccc1 (stereo not drawn)	2.8	0.7	1.1	5.6	3.0	-8.0	nt
O=C(NCc1ccccc1)C1=C[C@H](C2CC2)C[C@H](OCCCCO)O1	-8.1	-0.8	4.3	9.6	2.2	1.1	nt
Clc1ccc(-c2cnnc(-c3ccccn3)n2)cc1	-13.9	3.2	-1.6	5.9	4.9	0.7	nt
C=C(C)Cn1c(-c2ccc(OC)cc2)nc2ccccc21	21.0	-5.6	78.3*	8.6	2.0	6.3	12.0
CCOC(=O)C1CCN(S(=O)(=O)c2ccc3c4c2CC(=O)N4CC(C)S3)CC1 (stereo not drawn)	-6.8	-1.3	-2.4	6.7	-5.0	3.6	nt
Cc1c(Br)c(O)c(Br)c2sc(=O)oc12	2.7	14.1	83.7*	14.4	7.0	-0.9	24.0
O=C(COC(=O)c1ccccc1)NCC1CCCO1 (stereo not drawn)	-11.0	-0.2	1.7	14.6	0.1	17.4	nt
COc1ccc(C(=O)Nc2ccc(S(=O)(=O)N3CCCCC3)cc2)cc1OC	-13.9	0.3	0.7	1.3	0.2	3.8	nt
Cc1c2ccccc2nc2c(F)c(NCCO)c(F)c(F)c12	-9.0	-2.6	37.1*	19.3	14.3	25.2	13.8
Nc1ccc2nc(-c3cccnc3)[nH]c2c1	-0.3	-1.3	39.5*	6.3	-0.4	-3.9	-0.1
COc1ccc(OC)c(/C=C/C(=O)OCC(=O)Nc2nnc(-c3ccccc3)o2)c1	6.0	1.5	7.9	9.8	3.6	-7.6	nt
